# The entries come from a sample that favours hits as a whole.
# Dicer inh – human Dicer pre-microRNA cleavage inhibition; Q9UPY3; cat-ELCCA pre-miR-21 Dicer processing, chemiluminescence; active compounds read high; z-score at 25 µM; 6% of 47,000 active; AID 1347074; in the data active = z-score above about 3, passing the limit was not always enough;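 note: plate controls were vehicle for no effect and no enzyme for full effect; higher signal means more uncleaved substrate so more Dicer inhibition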
# * = called active by the depositor.
SMILES,Dicer inh
Cc1nc2c(cnn2-c2ccccc2)c(=O)n1/N=C/c1ccccc1,-0.04
C/C(O)=C(\N=O)C(=O)Nc1ccccc1,-0.95
COC(=O)CSc1n[nH]c(-c2ccc(Cl)cc2)n1,-0.57
CCOC(=O)c1c(O)[nH]c(N=O)c1SC,0.59
CCOC(=O)C1=C(C(=O)OCC)SC(=C2C(=S)C(C)(C)N(C(C)=O)c3cc(C)ccc32)S1,3.4*
Cc1cc(-c2nn(C)c(=O)c3ccccc23)cc(C)c1OC(=O)c1ccc(Cl)cc1,-0.81
O=C(Nc1ccc(OC(F)(F)F)cc1)Nc1ccc2ccccc2n1,-1
O=S(=O)(Nc1ccc2c(c1)OCO2)c1ccc(Cl)cc1,-0.39
CCn1c2ccccc2c2nnc(SCC(=O)Nc3nnc(C(C)C)s3)nc21,1.2
CCCS(=O)(=O)c1ccc(NS(=O)(=O)c2sc3ccc(Cl)cc3c2C)cc1,-1
CCOC(=O)c1cnc(NC(=O)CSc2nnc3sc4ccccc4n23)s1,4.3*
CCCCCN1C(=O)c2cccc3cccc(c23)C1=O,-0.15
CC(C)CC(Nc1ncnc2c1oc1ccccc12)C(=O)O (stereo not given),-0.07
CCc1ccc(CNc2nc3ccccc3n2CCN(CC)CC)cc1,3.3*
Clc1ccccc1CSc1ncnc2nc[nH]c12,0.2
COc1ncnc2c1[nH]c1ccc(C)cc12,1.9
COC(=O)c1c(NC(=O)c2c(OC)cccc2OC)sc2c1CCC2,1.5
CC(C)c1nn2c(=O)c(NC(=O)c3ccc(C(C)(C)C)cc3)cnc2s1,-0.91
O=C(CSc1ncn[nH]1)N1CCc2ccccc21,0.69
C=CCNC(=O)c1ccccc1NC(=O)CN1C(=O)c2ccccc2S1(=O)=O,-0.39
CN1CCc2cc(Cl)c(O)cc2[C@@H](c2ccccc2)C1,0.58
O=C1Nc2c(C(=O)O)cccc2C1=O,1.1
NNC(=O)CN1C(=O)CSc2ccc(C(F)(F)F)cc21,6.2*
Ic1ccc2oc3ccc(I)cc3c2c1,1.1
CC(C)Cc1ccc(C(C)/C(N)=N/O)cc1 (stereo not given),-0.66
SMILES,Dicer inh
Cc1ccc2nc(C)cc(NCCO)c2c1,-1.1
Cc1sc(-c2c(C#N)c(N)nc3c2CCCCC3)cc1Br,-2.2
CCOc1ccc(-c2nc(C#N)c(N3CC(C)OC(C)C3)o2)cc1 (stereo not given),0.5
Cn1c(=O)c2c(nc(Cl)n2Cc2ccccc2Cl)n(C)c1=O,2.3
CC(=O)c1ccc(S(=O)(=O)NC(=O)NC2CCCCC2)cc1,2.4
CCCC(=O)N1c2cc(C)ccc2C(=C2SC(C(=O)OC)=C(C(=O)OC)S2)C(=S)C1(C)C,2
COc1ccc(C#N)cc1Br,-0.35
O=C1OC(COc2ccccc2)CN1c1ccccc1 (stereo not given),3.4*
COC(=O)[C@@H](Cc1ccccc1)NC(=O)c1cccc2ccccc12,0.91
CCOc1ccc(C2c3c(oc4cc(C)c(C)cc4c3=O)C(=O)N2c2nccs2)cc1OC (stereo not given),2.3
Cc1ccc(N2C(=O)C3C4c5ccccc5C(CO)(c5ccccc54)C3C2=O)cc1Cl (stereo not given),1.4
Cc1cc(N2CCN(CCO)CC2)n2c(nc3ccccc32)c1C#N,5.3*
COc1ccc(-c2nc(-c3ccccc3Cl)no2)cc1OC,-0.38
Cc1nc(-c2cc(-c3nc(-c4ccc(Cl)cc4)no3)no2)cs1,0.02
CCCCNC(=O)n1c(=S)oc2cc(Cl)ccc21,2
Cn1c(C(=O)O)cc(=O)n(C)c1=O,-1.3
Cc1cc(NC(=O)c2ccc3c(c2)OCO3)no1,20
CC1(C)CC(NCC(=O)N2c3ccccc3Sc3ccc(Cl)cc32)CC(C)(C)N1,3.3*
C/C(=N\NC(=O)c1ccc(Cl)cc1)c1ccccc1O,33*
CC1(C)CC(=O)c2cc3c(N)c(C(=O)Nc4ccc(Cl)cc4)sc3nc2C1,2.1
Oc1ccccc1-c1nc(/C=C/c2ccc(Cl)cc2)no1,6.7*
COC(=O)c1sc(N2C(=O)c3oc4ccc(F)cc4c(=O)c3C2c2ccc(O)cc2)nc1C (stereo not given),-0.7
O=C(Cn1nc(C(F)F)cc1C1CC1)N1CCCC1,3.1*
O=C1/C(=C/c2cccs2)CS/C1=C/c1cccs1,-3
COc1ccc(Oc2ccc(C(F)(F)F)cc2NC(=O)c2nc(-c3ccccc3)oc2C)cc1,-0.78
SMILES,Dicer inh
CC(C)c1ccc(S(=O)(=O)N(C(=O)c2cccnc2)c2ccc3oc(=O)sc3c2)cc1,2.7
CCOC(=O)c1sc(SC)c(S(C)(=O)=O)c1N,-0.95
CC(C)(C)c1ccc(S(=O)(=O)N(C(=O)c2cccnc2)c2ccc3oc(=O)sc3c2)cc1,4.6*
CNC(=S)N/N=C/c1ccccc1O,1.4
CCOC(=O)c1c(C)n(CCO)c2ccc(O)cc12,1.9
N#Cc1c(OCC(F)(F)F)ccc(S(=O)(=O)Oc2ccc([N+](=O)[O-])cc2)c1OCC(F)(F)F,-0.54
COc1ccc(Nc2c3c4c(c(Br)ccc4n(C)c2=O)C(=O)c2ccccc2-3)cc1,0.38
Cc1cc(Cl)ccc1Nc1nnc(-c2ccccc2Cl)s1,-1.5
Nc1ccc2oc(-c3cccc4ccccc34)nc2c1,5.2*
CCOCCOC(=O)C1=C(C)NC2=C(C(=O)CC(c3ccc(Cl)cc3)C2)C1c1ccc(F)cc1 (stereo not given),4.2*
c1cc(-c2noc(C3CCCCC3)n2)ccn1,1.6
Nc1nc(Nc2ccccc2)nc(NCc2ccccc2)c1[N+](=O)[O-],2.4
CCOc1ccc(N2C(=O)CSC2=O)cc1,0.51
Nc1cccnc1Sc1nc2cccnc2s1,-4.9
FC(F)(F)c1cccc(-c2nc3ccccn3n2)c1,2.3
CCOC(=O)C(C)c1nc2ccccc2[nH]c1=O (stereo not given),3
Cc1ccc2oc(=O)n(CCC#N)c2c1,-0.44
Cn1c(/C=C/c2cn(Cc3ccccc3)c3ccccc23)nc2ccccc2c1=O,10
CCCC(C(=O)O)N1C(=O)NC2NC(=O)NC21 (stereo not given),3.4*
CCCCOc1cc(C(F)(F)F)nc2ccc(CSc3nc4ccccc4[nH]3)cc12,1.9
Cc1ccc(-n2ncc3c2ncn2c(-c4ccccc4Cl)nnc32)cc1,1
Cc1ccsc1CNC(=O)Nc1ccc(OCc2ccccc2)cc1,2.7
CSc1c(C#N)c(-c2ccco2)nn1C,-0.88
c1ccc(Oc2nc(Oc3ccccc3)nc(Oc3ccccc3)n2)cc1,0.72
O=C(Nc1ccc(N2CCOCC2)cc1)c1ncn[nH]1,2
Nc1nc2ccc(-c3nc4ccccc4o3)cc2s1,1.8
COc1ccc(NC(=O)c2c(NC(=O)c3ccco3)sc3c2CCC3)cc1,3.3*
C(=C\c1nc(-c2ccc(-n3cccc3)cc2)no1)/c1ccccc1,2.4
